Compounds without any hit were thinned out: in the full panel of roughly 79,000, 15% have a hit. Rule as the data show it: active = growth inhibition above about 70%; inactive = the rest.
Columns and labels:
[1] = NCI Yeast Anticancer Drug Screen. Data for the rad50 strain (AID 155);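 also: 0% = growth of vehicle-only cultures of the same strain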; conditions: S. cerevisiae rad50 strain growth inhibition; at 50.0 µM; stronger effect = higher value
In short: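 Growth of the mutant yeast was measured after compound exposure and referenced to vehicle-treated cultures.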

[2] = NCI Yeast Anticancer Drug Screen. Data for the mec2-1 strain (AID 157); conditions: S. cerevisiae mec2-1 strain, at 50.0 µM, stronger effect = higher value
In short: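 Vehicle-treated cultures served as reference for growth inhibition of compound-exposed mec2-1 yeast.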

[3] = NCI Yeast Anticancer Drug Screen. Data for the sgs1 mgt1 strain (AID 161);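 also: 0% = growth of cultures given vehicle only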; conditions: S. cerevisiae sgs1 mgt1 strain, at 50.0 µM, stronger effect = higher value
In short: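 Inhibition of yeast growth, normalised to vehicle-treated controls, is reported for a strain bearing genetic alterations in DNA damage repair.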

[4] = NCI Yeast Anticancer Drug Screen. Data for the cln2 rad14 strain (AID 165);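 also: 0% = growth equal to vehicle treated cultures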; conditions: S. cerevisiae cln2 rad14 strain, at 50.0 µM, stronger effect = higher value
In short: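 Each compound was tested on cln2 rad14 yeast. Inhibition of growth was calculated against vehicle-exposed controls.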

[5] = NCI Yeast Anticancer Drug Screen. Data for the bub3 strain (AID 167); conditions: S. cerevisiae bub3 mutant strain, at 50.0 µM, stronger effect = higher value
In short: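 Whole-cell yeast assay. The mutant strain was incubated with compounds, and growth inhibition was determined by comparison with vehicle-treated cells.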

[6] = NCI Yeast Anticancer Drug Screen. Data for the mlh1 rad18 strain (AID 175); conditions: S. cerevisiae mlh1 rad18 strain growth inhibition; at 50.0 µM; stronger effect = higher value
In short: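 Vehicle-treated cultures served as the reference for growth inhibition in a yeast strain carrying DNA damage repair alterations exposed to each compound.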

Measured: growth inhibition

CS(=O)(=O)c1cc(=O)[nH]c(=O)[nH]1
inactive: [1] 0.55% | [2] 1.45% | [3] 18.2% | [4] 25.6% | [5] -0.9% | [6] 7.45%

O=C(Cc1ccccc1)NN1C(=O)/C(=C\c2cccc([N+](=O)[O-])c2)SC1=Nc1ccccc1
inactive: [1] -2.7% | [2] -15.2% | [3] 9.95% | [4] 17.1% | [5] -14.8% | [6] 0.85%

CC1=C(C(=O)Nc2ccccc2C)C(c2ccccc2C)C(C(=O)Nc2ccccc2C)=C(C)N1
inactive: [1] 67.2% | [2] 62.6% | [3] 51.8% | [4] 27.3% | [5] 64.3% | [6] 57.7%

Nc1nc2c(nnn2C2OC(CO)C(O)C2O)c(=O)[nH]1 (stereo unspecified)
inactive: [1] -4.6% | [2] 5.65% | [3] -5.3% | [4] -37.5% | [5] -16.8% | [6] 9.45%

CC(=O)C(C)c1nc(=S)[nH]c(=S)[nH]1 (stereo unspecified)
inactive: [1] 11.4% | [2] 12.2% | [3] 22.4% | [4] 9.1% | [5] -1.35% | [6] 4.85%

COC(=O)c1nc(N)nc(C(=O)OC)c1C(=O)c1ccc([N+](=O)[O-])cc1
inactive: [1] -20.9% | [2] -23.6% | [3] -37% | [4] -22% | [5] -44.8% | [6] -41%

CN(C)Cc1cc(N=Nc2ccc(Cl)cc2)ccc1O
inactive: [1] 26.9% | [2] 7.3% | [3] 19.4% | [4] 14.8% | [5] 36.5% | [6] 46.3%

C/C(Nc1ccc(Cl)cc1)=C1/CCOC1=O
inactive: [1] 19.1% | [2] 5.7% | [3] 35.5% | [4] 13.1% | [5] 11.7% | [6] -24.9%

CC(=O)Nc1nc(C)c(S(=O)(=O)Cl)s1
inactive: [1] 27.5% | [2] 10.4% | [3] 33% | [4] 23.2% | [5] 14.8% | [6] 19.6%

COc1ccc(C2NCCCC2c2ccccc2)cc1 (stereo unspecified)
inactive: [1] -46.3% | [2] -29.4% | [3] -2.65% | [4] 14.8% | [5] -40.2% | [6] -11.1%

Cc1[nH]c2ccccc2c(=O)c1-c1ccccc1
inactive: [1] -12.2% | [2] -14.2% | [3] -5.25% | [4] -38% | [5] 0.35% | [6] -35.8%

CCN(CC)Cc1ccccc1COC(=O)/C=C/c1ccccc1
inactive: [1] 9.8% | [2] 13.3% | [3] 11.6% | [4] 7.1% | [5] 12.9% | [6] 13.9%

CCCCCCOC(=O)c1cccc(C)c1
inactive: [1] 7.15% | [2] 4.4% | [3] 5.8% | [4] -35% | [5] 6.85% | [6] 11.2%

CC(C)C(C(=O)O)C(=O)O
inactive: [1] 3.55% | [2] 10.5% | [3] 4.75% | [4] 1.25% | [5] 3.9% | [6] 19.1%

COC(=O)c1cc(NS(=O)(=O)c2ccc(N)cc2)cc(C(=O)OC)c1
inactive: [1] -12.6% | [2] -24.2% | [3] -7.5% | [4] 4.7% | [5] -14.8% | [6] -24.6%

Cc1cccc2c1Oc1ccccc1C2N1C(=O)/C(=C/c2ccc(Cl)c(Cl)c2)SC1=S (stereo unspecified)
inactive: [1] -3.8% | [2] -10.2% | [3] 6.75% | [4] 33.8% | [5] -17.8% | [6] 0.4%

COc1cc(N)c(OC)nn1
inactive: [1] -1.1% | [2] 9.4% | [3] 3.15% | [4] -14.8% | [5] 11.3% | [6] -10.4%

CC(=O)/C(C(=N)C(=O)c1ccccc1)=C(\C)O
inactive: [1] -12.1% | [2] 22.5% | [3] 3.5% | [4] -16.6% | [5] 4.3% | [6] 0.25%

CCOC(=O)C(Cl)Cc1ccccc1 (stereo unspecified)
inactive: [1] 4.75% | [2] 13.4% | [3] 13.4% | [4] 5.45% | [5] -5.15% | [6] 1.9%

CCN(CC)CCN(C(=S)Nc1ccccc1)c1ccccc1
inactive: [1] 5% | [2] 28.1% | [3] 17.6% | [4] -10.1% | [5] 9.5% | [6] 27.4%

CCOC(=O)CCC(C#N)C(=O)OCC (stereo unspecified)
inactive: [1] 0.45% | [2] -3.9% | [3] 9.3% | [4] -10.2% | [5] 27.6% | [6] 6%

From PubChem BioAssay (NCI)
